Measured values reported in the supplement of paper PMC7156485.

Tests used:
Settings in all cases: concentration: 10 µM; 24 h
HCC1569 [1] = experiment: cell number relative to DMSO (% of DMSO); higher = more cells (less growth inhibition / toxicity)
Method in brief: (§1)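 Using 384-well plates with 800 cells per well in RPMI plus 10% FBS, HCC1569 and TDF cells were exposed to compounds at 10 µM, in triplicate, for 24 h at 37 °C. Imaging of six fields per well at ×10 followed H1.0 and DAPI staining. The reported quantity, H1.0 nuclear intensity or cell number, is a median of replicates given as percent of the plate control, and HCC1569 values were smoothed for positional effects.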

TDF [2] = experiment: as above
Method in brief: as §1

TDF [3] = experiment: H1.0 immunofluorescence intensity relative to DMSO (% of DMSO); higher = stronger H1.0 induction, active = 120 or more
Method in brief: as §1

HCC1569 [4] = experiment: H1.0 immunofluorescence intensity relative to DMSO (% of DMSO); higher = stronger H1.0 induction, active = 140 or more
Method in brief: as §1
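For H1.0 immunofluorescence intensity relative to DMSO in this document: TDF is a line of transformed human dermal fibroblasts of mesenchymal origin.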
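For cell number relative to DMSO in this document: TDF denotes transformed human dermal fibroblasts of mesenchymal origin.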

Row | SMILES | cell number (HCC1569 [1]) | cell number (TDF [2]) | H1.0 immunofluorescence intensity (TDF [3]) | H1.0 immunofluorescence intensity (HCC1569 [4])
1 | CC(NC(C)(C)C)C(=O)c1cccc(Cl)c1 (stereo not given) [Amfebutamone] | 96.8 | 108 | 97.2 (inactive) | 116 (inactive)
2 | Cl.Oc1ccc2c3c1OC1c4[nH]c5ccccc5c4CC4(O)C(C2)N(CC2CC2)CCC314 (stereo not given) [Naltrindole.HCl] | 103 | 99.3 | 93.2 (inactive) | 107 (inactive)
3 | CCCCCC=CCC=CCC=CCC=CCCCC(=O)NC(C)CO [(R)-Methandamide] | 107 | 98.1 | 100 (inactive) | 100 (inactive)
4 | CC(C)(C)c1cc(C=C(C#N)C#N)cc(C(C)(C)C)c1O [Tyrphostin A9] | 54.6 | 47 | 117 (inactive) | 87.7 (inactive)
5 | CN(C)C(=O)Oc1cc(OC(=O)N(C)C)cc(C(O)CNC(C)(C)C)c1.Cl (stereo not given) | 104 | 104 | 91.4 (inactive) | 101 (inactive)
6 | COC1C(O)C(C)OC(OC2CCC3(C=O)C(CCC4C3CCC3(C)C(C5=CC(=O)OC5)CCC43O)C2)C1O (stereo not given) [Peruvoside] | 52.3 | 44 | 107 (inactive) | 106 (inactive)
7 | Cl.OC1CCCCC1N1CCC(c2ccccc2)CC1 (stereo not given) [Vesamicol hydrochloride] | 99 | 104 | 94.2 (inactive) | 106 (inactive)
8 | CCC(C)C(=O)OC1C(O)C2C(CN3CC(C)CCC3C2(C)O)C2CC34OC5(O)C(OC(=O)C(C)(O)C(C)O)CCC3(C)C5C(OC(C)=O)C(OC(C)=O)C4C21O (stereo not given) [Protoveratrine B] | 104 | 97.9 | 106 (inactive) | 93.2 (inactive)
9 | CN1CC(NS(=O)(=O)N(C)C)CC2c3cccc4c3c(cn4C)CC21.Cl (stereo not given) [Mesulergine hydrochloride] | 101 | 100 | 93.4 (inactive) | 94.2 (inactive)
10 | CC(=O)NBr [N-Bromoacetamide] | 105 | 101 | 96.8 (inactive) | 90.3 (inactive)
11 | CC12Cc3cn[nH]c3CC1CCC1C2CCC2(C)C1CCC2(C)O (stereo not given) [Stanozolol] | 94.4 | 99.5 | 97.2 (inactive) | 87.3 (inactive)
12 | CC=C1CC(C)C(O)(CO)C(=O)OCC2=CCN3CCC(OC1=O)C23 (stereo not given) [Retrorsine] | 101 | 115 | 93.8 (inactive) | 90.4 (inactive)
13 | COC1C=C2CCN(C)C2C2c3cc4c(cc3C(=O)OC12)OCO4.O=[N+]([O-])O (stereo not given) [Ungerine nitrate] | 100 | 107 | 96.5 (inactive) | 88.8 (inactive)
14 | C#CCN(C)C(C)Cc1ccccc1.Cl [(R)-(-)-Deprenyl.HCl] | 104 | 103 | 97.8 (inactive) | 101 (inactive)
15 | CCCN(CCC)C1CCc2cccc(O)c2C1 (racemic) | 101 | 88.4 | 98 (inactive) | 86.9 (inactive)
16 | O=C1CCCC2C3CCCN4CCCC(CN12)C34 (stereo not given) [Matrine] | 100 | 94.7 | 99.3 (inactive) | 94.6 (inactive)
17 | C[N+]1(C)CCOC(O)(c2ccc(-c3ccc(C4(O)C[N+](C)(C)CCO4)cc3)cc2)C1.[Br-].[Br-] (stereo not given) [Hemicholinium-3] | 100 | 106 | 92 (inactive) | 87.8 (inactive)
18 | Cn1ncnc1COc1nn2c(-c3c(F)cccc3F)nnc2cc1C1CCC1 | 102 | 100 | 93.6 (inactive) | 99.6 (inactive)
19 | O=C1C=CC(=O)C=C1 [p-Benzoquinone] | 100 | 99.8 | 93.1 (inactive) | 93.3 (inactive)
20 | C[N+](C)(C)CCCCCCCCCC[N+](C)(C)C.[Br-].[Br-] [Decamethonium dibromide] | 101 | 100 | 91.7 (inactive) | 88.8 (inactive)
21 | CC(C)C1(NC(=O)C2CC3c4cccc5[nH]cc(c45)CC3N(C)C2)OC2(O)C3CCCN3C(=O)C(Cc3ccccc3)N2C1=O.CS(=O)(=O)O (stereo not given) [Dihydroergocristine methanesulfonate] | 91.8 | 109 | 106 (inactive) | 126 (inactive)
22 | COc1cc(C=C(C#N)C#N)cc(O)c1O [Tyrphostin AG 34] | 102 | 97.9 | 96.3 (inactive) | 114 (inactive)
23 | CCC(C)C=C(C)C=CC1=CC2=C(Cl)C(=O)C(C)(OC(C)=O)C(=O)C2=CO1 (stereo not given) [Sclerotiorin] | 97.9 | 96.1 | 95.7 (inactive) | 95.1 (inactive)
24 | COc1ccc(CCN2CCC(Nc3nc4ccccc4n3Cc3ccc(F)cc3)CC2)cc1 [Astemizole] | 88.6 | 89 | 109 (inactive) | 143 (active)
25 | CC(Cc1ccc2c(c1)OC(C(=O)[O-])(C(=O)[O-])O2)NCC(O)c1cccc(Cl)c1.[Na+].[Na+] (stereo not given) | 97.5 | 106 | 88.7 (inactive) | 95.9 (inactive)

Row | SMILES | cell number (HCC1569 [1]) | cell number (TDF [2]) | H1.0 immunofluorescence intensity (TDF [3]) | H1.0 immunofluorescence intensity (HCC1569 [4])
26 | O=P([O-])(O)C(Cl)(Cl)P(=O)([O-])O.[Na+].[Na+] [Clodronic acid] | 101 | 101 | 93.4 (inactive) | 96.4 (inactive)
27 | CCCCCC=CCC=CCC=CC=CC(CCCC(=O)O)OO (stereo not given) | 101 | 100 | 98.5 (inactive) | 106 (inactive)
28 | CCC=CCC(C=CC=CCC=CCC=CCCCC(=O)O)OO (stereo not given) | 101 | 92.8 | 92.7 (inactive) | 102 (inactive)
29 | CC(C)(C)NCC(O)c1ccccc1Cl.Cl (stereo not given) [Tulobuterol hydrochloride] | 101 | 110 | 89.1 (inactive) | 96.4 (inactive)
30 | CN1CC[C@@]2(C)c3cc(OC(=O)Nc4ccccc4)ccc3N(C)[C@@H]12 | 103 | 90.6 | 106 (inactive) | 102 (inactive)
31 | C=C1CC2C(CCC3(C)C(=O)CCC23)C2(C)C=CC(=O)C=C12 (stereo not given) [Exemestane] | 101 | 97.4 | 98.1 (inactive) | 102 (inactive)
32 | CCCC(=O)OCC[N+](C)(C)C [Butyrylcholine] | 101 | 104 | 92.9 (inactive) | 111 (inactive)
33 | CC(=O)OC1C(=O)C2(C)C(O)CC3OCC3(OC(C)=O)C2C(OC(=O)c2ccccc2)C2(O)CC(O)C(C)=C1C2(C)C (stereo not given) [Baccatin III] | 105 | 112 | 111 (inactive) | 105 (inactive)
34 | COc1ccc2c(c1)C13CCCCC1C(C2)N(C)CC3 (stereo not given) [Dextromethorphan] | 103 | 103 | 102 (inactive) | 107 (inactive)
35 | CC1C2Cc3ccc(O)cc3C1(C)CCN2CC1CC1 (single isomer, unassigned; (+)) [(+)-Cyclazocine] | 102 | 92.2 | 96.9 (inactive) | 86.8 (inactive)
36 | CC12NC(Cc3ccccc31)c1ccccc12.O=C(O)C=CC(=O)O (single isomer, unassigned; (+)) [(+)-MK-801 hydrogen maleate] | 103 | 99 | 98.6 (inactive) | 89.3 (inactive)
37 | CCNC1=Nc2ccc(Cl)cc2C(C)(c2ccccc2)O1.Cl (stereo not given) | 92.5 | 105 | 97.3 (inactive) | 141 (active)
38 | CC(C)N(CCC(C(N)=O)(c1ccccc1)c1ccccn1)C(C)C.O=P(O)(O)O (stereo not given) | 99.8 | 101 | 103 (inactive) | 102 (inactive)
39 | O=[N+]([O-])c1ccc(O[C@@H]2O[C@H](CO)[C@@H](O)[C@H](O)[C@H]2F)c([N+](=O)[O-])c1 [2,4-Dinitrophenyl 2-fluoro-2-deoxy-beta-D-glucopyranoside] | 105 | 111 | 86.5 (inactive) | 93.2 (inactive)
40 | CCCC(=O)OC1C(C)C2(O)C(C=C(CO)CC3(O)C(=O)C(C)=CC32)C2C(C)(C)C12OC(=O)CCC (stereo not given) [Phorbol 12,13-dibutyrate] | 89.5 | 74.2 | 123 (active) | 157 (active)
41 | N#CC(C#N)=Cc1ccc(O)c(O)c1 [Tyrphostin 23] | 92.8 | 93.1 | 94.4 (inactive) | 102 (inactive)
42 | c1ccc2c3c([nH]c2c1)CNCC3 [Noreleagnine] | 103 | 108 | 92.6 (inactive) | 88.4 (inactive)
43 | CC1(CO)C(O)CCC2(C)C1CCC1CC3CC12CCC3(O)CO (stereo not given) [Aphidicolin] | 79.6 | 55.2 | 108 (inactive) | 95.2 (inactive)
44 | Cl.Oc1cc2c(cc1O)C1c3ccccc3CNC1CC2 (stereo not given) [Dihydrexidine hydrochloride] | 96.3 | 118 | 82.7 (inactive) | 103 (inactive)
45 | CC1OC(=O)C(C(C)C)NC(=O)C(C(C)C)OC(=O)C(C(C)C)NC(=O)C(C)OC(=O)C(C(C)C)NC(=O)C(C(C)C)OC(=O)C(C(C)C)NC(=O)C(C)OC(=O)C(C(C)C)NC(=O)C(C(C)C)OC(=O)C(C(C)C)NC1=O (stereo not given) [Valinomycin] | 65 | 56.8 | 108 (inactive) | 174 (active)
46 | CC1OC(=O)C2CC3CCCCC3C(C=CC3CCCC(C)N3C)C12 (stereo not given) [Himbacine] | 103 | 107 | 92.4 (inactive) | 87.4 (inactive)
47 | Cl.Cl.Cn1cnc(CCN)c1 [1-Methylhistamine dihydrochloride] | 98.1 | 110 | 86.4 (inactive) | 95.3 (inactive)
48 | O=C1C=C2C(=CCOC2O)O1 (stereo not given) [Patulin] | 22.4 | 8.4 | 224 (active) | 132 (inactive)
49 | COc1ccc2c(c1)=NC1=C(C)NCCC=21 [Harmaline] | 99.3 | 103 | 97.5 (inactive) | 93.9 (inactive)
50 | COC1=CC(=O)OC(CCc2ccc3c(c2)OCO3)C1 (stereo not given) [Dihydromethysticin] | 96.6 | 105 | 90.4 (inactive) | 83.9 (inactive)
